This note sets out measurements from PMC4336329 (PLoS ONE, 2015).

The campaign covered roughly 310,000 compounds. About 2,200 (0.71%) showed an effect of 50% or more. The effect is printed as a negative number. Shown is part of a subset that was picked to be rich in strong results.

The target of the test is human ether-à-go-go-related gene (hERG) potassium channel (human, UniProt Q12809). The experiment in a line: primary screen, population patch clamp on CHO cells stably expressing hERG; higher = less effect of the substance. The method, then: Briefly, Chinese hamster ovary (CHO) cells stably expressing the hERG channel were dislodged from tissue culture flasks and dispensed into PPC plates. […] During the recording, background leak currents were estimated by a 100 ms step to -80 mV from an initial holding potential of -70 mV and subtracted from the subsequent current measurement. The campaign was conducted in two phases using slight differences in recording protocol. In the first phase, the initial voltage pulse used a 100 ms step to -30 mV from a holding potential of -70 mV, a 2 s conditioning step to +25 mV, and a 2 s test step to -30 mV. During the second phase of the screen, the potential during the conditioning step was raised to +45 mV. In both phases of the campaign, a secondary voltage pulse was applied using the same parameters as the second phase initial pulse. The initial and secondary pulses were applied in the absence of compound, and upon application of 1 μM and 10 μM test concentrations. Small molecule effects on hERG current density were quantified by […].
Sequence of human ether-à-go-go-related gene (hERG) potassium channel (Q12809 whole entry, looked up): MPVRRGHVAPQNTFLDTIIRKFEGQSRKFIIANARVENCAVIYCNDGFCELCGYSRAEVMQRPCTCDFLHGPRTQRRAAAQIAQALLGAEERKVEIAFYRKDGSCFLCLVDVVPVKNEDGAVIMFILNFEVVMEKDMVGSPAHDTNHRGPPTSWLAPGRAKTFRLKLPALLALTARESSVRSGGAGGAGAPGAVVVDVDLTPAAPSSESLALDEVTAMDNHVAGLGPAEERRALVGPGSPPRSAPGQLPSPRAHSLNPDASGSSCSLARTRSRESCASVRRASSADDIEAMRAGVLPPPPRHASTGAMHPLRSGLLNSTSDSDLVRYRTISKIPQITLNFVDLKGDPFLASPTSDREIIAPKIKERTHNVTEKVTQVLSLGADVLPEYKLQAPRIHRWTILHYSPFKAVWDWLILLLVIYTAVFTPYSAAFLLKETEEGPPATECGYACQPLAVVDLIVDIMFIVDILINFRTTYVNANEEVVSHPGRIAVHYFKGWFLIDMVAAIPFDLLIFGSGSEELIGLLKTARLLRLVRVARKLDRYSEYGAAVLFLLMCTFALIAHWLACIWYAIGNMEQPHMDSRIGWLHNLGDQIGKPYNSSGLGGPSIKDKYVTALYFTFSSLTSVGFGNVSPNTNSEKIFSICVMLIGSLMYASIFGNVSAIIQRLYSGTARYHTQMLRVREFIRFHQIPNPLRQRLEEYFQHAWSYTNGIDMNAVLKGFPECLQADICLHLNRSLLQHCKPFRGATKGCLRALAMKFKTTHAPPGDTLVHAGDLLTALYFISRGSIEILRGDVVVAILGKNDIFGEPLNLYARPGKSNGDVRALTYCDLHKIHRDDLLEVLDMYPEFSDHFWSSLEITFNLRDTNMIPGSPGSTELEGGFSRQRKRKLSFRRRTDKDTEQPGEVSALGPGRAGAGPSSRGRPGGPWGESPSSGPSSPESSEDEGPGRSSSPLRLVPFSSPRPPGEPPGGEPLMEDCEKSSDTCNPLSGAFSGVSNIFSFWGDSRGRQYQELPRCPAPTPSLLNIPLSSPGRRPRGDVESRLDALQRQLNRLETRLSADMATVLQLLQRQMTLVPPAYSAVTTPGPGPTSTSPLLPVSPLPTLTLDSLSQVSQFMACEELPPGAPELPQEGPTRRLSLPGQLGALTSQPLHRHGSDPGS
As to `CC(C)OC(=O)CC(=O)CSc1nc2c(cc1C#N)CCC2`, the “hERG current change (%, negative = inhibition) at 1uM” value is 16.3%.
The value for `Cc1cc(C)c(S(=O)(=O)N2CCCCC2CCNC(=O)C(=O)NCCN2CCOCC2)c(C)c1` (stereo not shown) was 6.75%; that for `CC(/C=N/n1c(-c2ccco2)n[nH]c1=S)=C\c1ccco1` was 13.9%; that for `OC1CCC(NC(=S)Nc2ccc(SC(F)F)cc2)CC1` (stereo not shown) was 6.06%.
The value for `CCOc1ccc2[nH]c3c(N4CCN(C(=O)c5ccco5)CC4)ncnc3c2c1` was -3.41%; that for `CC(CN1CCC(n2nccc2NC(=O)C2CCCC2)CC1)c1ccccc1` (stereo not shown) was 2.95%.
The value for `O=C(CCc1nnc(CCCCc2ccccc2)o1)NCCN1CCOC1=O` was 9.65%; that for `COc1ccccc1CNC(=O)C1CCCN(S(=O)(=O)c2cccc3cccnc23)C1` (stereo not shown) was 0.692%.
As for `CCCCn1c2c(c(=N)c3ccccc31)CCC2.I`, the “hERG current change (%, negative = inhibition) at 1uM” value is given as -16.6%.
On to `OCC1(Cc2ccc(Cl)cc2)CCN(Cc2ccccc2F)CC1`, for which the “hERG current change (%, negative = inhibition) at 1uM” value worked out at -18.4%.
In the case of `CCCCn1c(CCCNC(=O)CC)nc2ccccc21`, the “hERG current change (%, negative = inhibition) at 1uM” value is -3.85%.
To `CC1CCc2c(sc3ncnc(NCCN4CCOCC4)c23)C1` (stereo not shown) belongs -13.1%; to `O=C(CN1CCCCCC1)Nc1ccc(Cl)cc1F`, 14.6%.
The value for `COc1ccc(C(=O)NCCCSC)cc1OC1CCN(C(C)C)CC1` was 13.4%; that for `CCN(Cc1ccncc1)C(=O)c1cc(COc2ccc(C)c(C)c2)on1` was -5.56%; that for `Cc1ccc(-c2cc(C(=O)N3CCCc4ccccc43)no2)cc1` was -75.5%.
The value for `Cc1ccc(-n2c(SCC(=O)NCc3cccs3)nnc2-c2ccoc2C)cc1` was -16.5%; that for `CC1CN(CC(=O)NCc2ccccc2)CC(C)O1` (stereo not shown) was 19.2%.
For `CCOc1ccc(CCNC(=O)CN2CCN(Cc3ccccc3F)C2=O)cc1OCC`, the “hERG current change (%, negative = inhibition) at 1uM” value is recorded as -0.385%.
With `CCOC(=O)C1(Cc2ccccc2C(F)(F)F)CCN(CCCn2cccn2)CC1`, the “hERG current change (%, negative = inhibition) at 1uM” value turned out to be -49.2%.
To `O=C(NC1CCCCC1)N(C1=NCCCCC1)c1ccc(Br)cc1` belongs 13.1%; to `COc1cc(C(C)=O)ccc1OCCN1CCC(Cc2ccccc2)CC1.O=C(O)C(=O)O`, -93.3%.
To `CN(C)c1ccc(/C=C/C(=O)c2ccccc2)cc1[N+](=O)[O-]` belongs -0.74%; to `CCOCCCn1c(SC(C(=O)Nc2cc(C)ccc2C)c2ccccc2)nnc1-c1ccc(Cl)cc1` (stereo not shown), 13.5%; to `O=C(CN1CCC(NC(=O)c2cccc(F)c2)CC1)Nc1ccc(Br)cc1`, -53.9%.
The value for `Cc1ccccc1NC(=O)CCN1CCN(C/C=C/c2ccccc2)CC1` was -72%.
For the compound `O=C(Oc1ccc2c(c1)CCC2)N1CCOCC1`, the “hERG current change (%, negative = inhibition) at 1uM” value is given as 11.3%.
Regarding `C=Cc1ccc2c(c1)OCCOCCOCCOCCOCCO2`, the “hERG current change (%, negative = inhibition) at 1uM” value is listed as -70.2%.
The value for `O=C(NCCCN1CCCC1)c1ccc(CS(=O)(=O)c2ccc(Cl)cc2)o1` was 18.1%.
As for `Cc1ccc(C(=O)NC2CCN(C(=O)Nc3ccc(F)cc3)CC2)cc1`, the “hERG current change (%, negative = inhibition) at 1uM” value was 8.68%.
To `Cl.c1ccc(CN2CCN(CCN3CCn4c3nc3ccccc34)CC2)cc1` belongs -62.3%; to `COCCCn1c(Cc2csc(Nc3cccc(Cl)c3)n2)nnc1SCC(=O)OC1CCCCC1`, -0.506%; to `CCNC(=O)C1(c2ccccc2)CCCC1`, 5.42%.
To `O=C(CN(C(=O)c1csnn1)c1ccc(F)cc1)NCc1ccc(F)cc1` belongs 3.44%.
To `COc1ccc(Nc2c3c(nc4ccccc24)CCC3)cc1.Cl` belongs -14.5%; to `COc1ccc2oc(C(=O)c3ccccc3)c(NC(=O)CN3CCN(C)CC3)c2c1`, -12.2%; to `CCC(=O)c1ccc(OCC(O)CNCc2ccc(F)cc2)cc1` (stereo not shown), -12.8%.
Take `CCOC(=O)c1c(NC(=S)Nc2ccccc2)sc2c1CCN(CC)C2`: the “hERG current change (%, negative = inhibition) at 1uM” value is reported as -80.2%.
To `COc1cc(CCC(=O)OCC(=O)Nc2ccc(F)c(F)c2)cc(OC)c1OC` belongs 3.59%.
To `CC(C)=CCN1CCN(Cc2ccc3nsnc3c2)CC1CCO` (stereo not shown) belongs 4.93%; to `Cc1cccc(NC(=S)N/N=C/c2ccc([N+](=O)[O-])s2)c1`, 11.2%; to `S=C(NC1CCCCC1)N1CCN(C/C=C/c2ccccc2)CC1`, 3.77%.
In the case of `COc1cc(CN2CCN(Cc3ccc(C)cc3)CC2)c([N+](=O)[O-])cc1OC.O=C(O)C(=O)O`, the “hERG current change (%, negative = inhibition) at 1uM” value is -73.4%.
`CCC(=O)c1ccc(N2CCN(C(=O)c3ccc(F)cc3)CC2)c(F)c1`: the “hERG current change (%, negative = inhibition) at 1uM” value was -10.2%.
To `CCO/C=C/C(O)(CNC(=O)COc1ccccc1F)C(F)(F)F` (stereo not shown) belongs 19.8%.
The value for `O=C(CCN1CCN(C/C=C/c2ccccc2)CC1)Nc1ccc(Cl)cc1` was -74.1%; that for `Cc1ccc(-c2nc(Nc3cccc(C)c3)sc2CC(=O)O)cc1` was 9.35%; that for `CC(=O)Nc1ccc(SC[C@H](c2ccccc2)N2CCN(CCc3ccccc3)CCC2=O)cc1` was -56%.
The value for `COC(=O)c1ccc(CN2CCN(CCCc3ccccc3)C(CCO)C2)cc1` (stereo not shown) was -29.1%; that for `O=C(Nc1ccccc1)C1CC=CCC1C(=O)OCC1CCCO1` (stereo not shown) was -5.31%; that for `Cc1cccn2c(=O)c3cc(C(=O)NCCN4CCOCC4)c(=N)n(CCCN4CCOCC4)c3nc12` was 16.7%.
Consider `CCOC(=O)C1CCCN(C(=O)CC(c2ccccc2)c2ccccc2)C1` (stereo not shown), for which the “hERG current change (%, negative = inhibition) at 1uM” value is -2.54%.
In the case of `O=C(O)CCC(=O)Nc1cccc(-c2csc(-c3ccccc3)n2)c1`, the “hERG current change (%, negative = inhibition) at 1uM” value worked out at 4.25%.
Consider `N#Cc1c2c(c(Nc3ccc(O)cc3)n3c1nc1ccccc13)CCC2`, for which the “hERG current change (%, negative = inhibition) at 1uM” value is listed as 11.7%.
The value for `Cc1nn(C)c(Cl)c1CN1CCCC(C(=O)Nc2cccc(-n3cccn3)c2)C1` (stereo not shown) was -3.6%.
To `CC(=O)c1ccccc1NS(C)(=O)=O` belongs 9.61%; to `CCOC(=O)C1CCN(CC(O)COCc2ccc3c(c2)OCO3)CC1.Cl` (stereo not shown), 1.96%.
To `CCN(CC)C(=O)C(=O)c1ccn(-c2c(C)csc2C(=O)OC)c1` belongs 7.53%; to `CCCn1c(SCC(=O)Nc2cccc(F)c2)nc(O)cc1=O`, 9.12%; to `COc1cc(C(=O)NCCOc2ccccc2)cc(OC)c1OC`, 16.3%.
On to `COc1ccc(NC(=O)CN2CCN(CC(=O)Nc3ccccc3Cl)CC2)cc1`, for which the “hERG current change (%, negative = inhibition) at 1uM” value was -79.3%.
The value for `N=c1c2c(-c3ccccc3)c(-c3ccccc3)oc2ncn1CCN1CCOCC1` was -63.5%; that for `CCCCCCCCCCOC(=O)Cn1c(COc2cccc(C)c2)[n+](C)c2ccccc21.[Cl-]` was -43.9%; that for `Cl.O=C(c1ccc(Cl)cc1)N1CCN(CCc2ccccn2)CC1` was -53.7%.
